This is an account of results in PubChem BioAssay (NCI).

This is part of a sample that, as a whole, favours compounds with a hit. Of some 79,000 tested, about 15% had one in any assay. Values without a mark were called inactive. Active and inactive are the calls of the source. No stated cut-off is given here; in the data, active means growth inhibition above about 70%; inactive means the rest.

The nature of experiment [1]: NCI Yeast Anticancer Drug Screen. Data for the rad50 strain (AID 155).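 Further: 0% = growth of vehicle-only cultures of the same strain.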 The settings on record: S. cerevisiae rad50 strain growth inhibition; at 50.0 µM; hits give high values. An outline of the steps: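 Yeast carrying a defined DNA repair defect were exposed to test compounds, and growth was compared with vehicle-treated controls to give percent inhibition.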
Experiment [2] can be described thus: NCI Yeast Anticancer Drug Screen. Data for the mec2-1 strain (AID 157). The settings on record: S. cerevisiae mec2-1 strain, at 50.0 µM, hits give high values. The procedure, abridged:
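Using mec2-1 yeast: add compound, measure growth, express inhibition versus vehicle-treated cultures.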

Experiment [3] can be described thus: NCI Yeast Anticancer Drug Screen. Data for the sgs1 mgt1 strain (AID 161).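 Further: 0% = growth of cultures given vehicle only.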 The settings on record: S. cerevisiae sgs1 mgt1 strain, at 50.0 µM, hits give high values. An outline of the steps:
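Yeast cells carrying a defined DNA-repair defect were exposed to test compounds. Growth inhibition was measured relative to vehicle-treated controls.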

Experiment [4] in a line: NCI Yeast Anticancer Drug Screen. Data for the cln2 rad14 strain (AID 165).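 Further: 0% = growth equal to vehicle treated cultures.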 The settings on record: S. cerevisiae cln2 rad14 strain, at 50.0 µM, hits give high values. The procedure, abridged: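 Yeast strain cln2 rad14, bearing defects in cell cycle control and DNA repair, serves as the test system; values reflect growth inhibition compared with vehicle.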
A short description of experiment [5]: NCI Yeast Anticancer Drug Screen. Data for the bub3 strain (AID 167). Conditions: S. cerevisiae bub3 mutant strain, at 50.0 µM, hits give high values. An outline of the steps: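 Compounds were applied to a genetically altered yeast strain carrying a cell-cycle control defect. Growth inhibition was scored against vehicle-treated controls.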
A short description of experiment [6]: NCI Yeast Anticancer Drug Screen. Data for the mlh1 rad18 strain (AID 175). Conditions: S. cerevisiae mlh1 rad18 strain growth inhibition; at 50.0 µM; hits give high values. An outline of the steps:
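Steps: expose repair-defective yeast to compound; measure growth; express inhibition against vehicle-treated controls.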

Take `O=c1[nH]cnc2c(C3OC(CO)C(O)C3O)[nH]nc12` (stereo unspecified): the growth inhibition in experiment [1] is -5.2%; in experiment [2] it was -34.7%; in experiment [3], -15.8%; in experiment [4], 3.3%; in experiment [5], -16.8%; in experiment [6] it was -0.45%.

Turning to `CCOC(=O)C1(C(F)(F)F)N=C(CC)OC(N2CCOCC2)=N1` (stereo unspecified), the growth inhibition in experiment [1] is -23.9%; in experiment [2], -12.6%; in experiment [3], -18.7%; in experiment [4] it was 10.1%; in experiment [5] it was -16%; in experiment [6], -27.1%.

In the case of `O=C(NCCCl)NCc1ccccc1`, the growth inhibition is -10.9% in experiment [1]; 2.35% in experiment [2]; 1.4% in experiment [3]; -40.1% in experiment [4]; -15.2% in experiment [5]; -2% in experiment [6].

Regarding `O=C1c2ccccc2C(=O)c2c1ccc1c2[nH]c2ccccc21`, the growth inhibition was 2.15% in experiment [1]; -4.8% in experiment [2]; 3.75% in experiment [3]; -67.2% in experiment [4]; 0.8% in experiment [5]; -4.85% in experiment [6].

Regarding `COC(=O)/N=c1\cc(N2CC=CCC2)nc(N)n1O`, the growth inhibition was -5.85% in experiment [1]; -10.7% in experiment [2]; -21.2% in experiment [3]; 18.9% in experiment [4]; -10.8% in experiment [5]; 5.4% in experiment [6].

`Brc1cc(Br)cc(-c2nnc(-c3cccc4ccccc34)o2)c1`: the growth inhibition in experiment [1] is -14.1%; in experiment [2] it was -16.4%; in experiment [3], 0.25%; in experiment [4], 24.1%; in experiment [5], 10.2%; in experiment [6] it was -4.65%.

For `COc1ccc(-c2nc3c(nc2-c2ccc(OC)cc2)C(N)=NS(=O)(=O)N3)cc1`, the growth inhibition in experiment [1] is -18.9%; in experiment [2], -7.95%; in experiment [3] it was -19.9%; in experiment [4], 2.2%; in experiment [5] it was -17.6%; in experiment [6], -10.1%.

In the case of `CCN1CCC(CC(c2ccccc2)c2ccccc2)C1` (stereo unspecified), the growth inhibition in experiment [1] is 19.4%; in experiment [2], -6.75%; in experiment [3] it was 34.2%; in experiment [4], -4.95%; in experiment [5], 10.1%; in experiment [6], 7%.

`CC(=O)ON1CCC=NC1`: the growth inhibition in experiment [1] is 19.7%; in experiment [2], 10.3%; in experiment [3], -20.4%; in experiment [4] it was 8.05%; in experiment [5], 3.95%; in experiment [6] it was -6.75%.

For `COC(=O)c1ccc(C(=O)OC)c2nc3cc(C)c(C)cc3nc12`, the growth inhibition is -0.7% in experiment [1]; 20.7% in experiment [2]; 0.1% in experiment [3]; -7.1% in experiment [4]; 5.35% in experiment [5]; 12% in experiment [6].

On to `O=C(OC1COC(OC(=O)c2ccc([N+](=O)[O-])cc2)C(OC(=O)c2ccc([N+](=O)[O-])cc2)C1OC(=O)c1ccc([N+](=O)[O-])cc1)c1ccc([N+](=O)[O-])cc1` (stereo unspecified), for which the growth inhibition in experiment [1] was -6.15%; in experiment [2], 1.65%; in experiment [3], -9.9%; in experiment [4], -16.9%; in experiment [5], -1.3%; in experiment [6], 4.3%.

As for `O=CN(Cc1ccccc1)Cc1ccccc1`, the growth inhibition is 5.15% in experiment [1]; 8.2% in experiment [2]; 3.65% in experiment [3]; 0.95% in experiment [4]; -3.8% in experiment [5]; -12.6% in experiment [6].

`CC1=C2C(C)CC3OC(=O)C(C)C3C(O)C2CC1=O` (stereo unspecified): the growth inhibition in experiment [1] is 5.8%; in experiment [2], -7.5%; in experiment [3] it was 1.2%; in experiment [4], -40.8%; in experiment [5] it was -8%; in experiment [6], -5.75%.

Take `COc1cc(C(CC(=O)O)CC(=O)O)cc(OC)c1OC`: the growth inhibition in experiment [1] is -2.45%; in experiment [2], -8.8%; in experiment [3] it was 25.4%; in experiment [4], 7.05%; in experiment [5], 15.6%; in experiment [6], 12.6%.

Regarding `O=C(C[n+]1ccncc1)c1ccc2c(c1)CCCC2`, the growth inhibition is -8.7% in experiment [1]; 10.8% in experiment [2]; 14.7% in experiment [3]; -5.95% in experiment [4]; 46.1% in experiment [5]; 20.5% in experiment [6].

Regarding `C/C(=N\NC(=O)c1cc(C)nc2ccc(Br)cc12)c1ccccc1O`, the growth inhibition was 71.1% (active) in experiment [1]; 63% in experiment [2]; 79.8% (active) in experiment [3]; 48.3% in experiment [4]; 7.3% in experiment [5]; 72.5% (active) in experiment [6].

Regarding `CCOC(=O)C(Cl)(NC(=O)c1ccc(F)cc1)C(F)(F)F` (stereo unspecified), the growth inhibition in experiment [1] was -6.25%; in experiment [2], 6.7%; in experiment [3], -18.5%; in experiment [4], 7.3%; in experiment [5], -12.9%; in experiment [6], -18.1%.

Turning to `CN(C)CCC(c1ccccc1)C(CO)c1ccccc1` (stereo unspecified), the growth inhibition is -24.6% in experiment [1]; 8.75% in experiment [2]; 9.9% in experiment [3]; 7.65% in experiment [4]; -2.1% in experiment [5]; 12.7% in experiment [6].

Consider `CCOc1ccc(NC(=O)c2ccccc2O)cc1`, for which the growth inhibition in experiment [1] was 26.9%; in experiment [2], 14%; in experiment [3], 17.7%; in experiment [4], -9.05%; in experiment [5], 17.3%; in experiment [6] it was 43.3%.

For the compound `O=C(O)c1ccc(N=NC2Sc3nc4ccccc4n3C2=O)cc1` (stereo unspecified), the growth inhibition is 16.7% in experiment [1]; -13.8% in experiment [2]; 15.7% in experiment [3]; -8.9% in experiment [4]; 11.2% in experiment [5]; 44.2% in experiment [6].

On to `CC(C)(C)c1cc(C(=O)Nc2cc(Br)c(Br)cc2S(N)(=O)=O)cc(C(C)(C)C)c1O`, for which the growth inhibition in experiment [1] is 37%; in experiment [2], 7.8%; in experiment [3], 31.6%; in experiment [4], 25%; in experiment [5], 39.8%; in experiment [6], 37.9%.
